The source of these data is PubChem BioAssay (EPA / NIEHS).

Activity calls are given as the source filed them. The calls were made as follows: active = hit-call score of the fitted dose curve at least 0.9, where 1 is the maximum; inactive = score below 0.9.

As a reminder, the AC50 is the midpoint of the concentration-response curve, whichever way the signal moves.

A short description of the test: Tanguay_ZF_120hpf_MUSC: Oregon State University Tanguay Lab 120 Hour Post-fertilization zebrafish Assay for Muscle Malformation (AID 2284401). How it is done:
Tanguay_ZF_120hpf is a whole embryo, multiplexed endpoint assay using zebrafish larvae exposed for 120 hours post fertilization on a 96-well plate.Tanguay_ZF_120hpf_MUSC is one of one assay component(s) measured or calculated from the Tanguay_ZF_120hpf assay. It is designed to make measurements of zebrafish development as detected with brightfield microscopy of developing zebrafish embryos.Data from the assay component Tanguay_ZF_120hpf_MUSC was analyzed into 1 assay endpoints. This assay endpoint, Tanguay_ZF_120hpf_MUSC, was analyzed in the positive analysis fitting direction relative to DMSO as the negative control and baseline of activity. Using a type of morphology reporter, gain-of-signal activity can be used to understand changes in developmentals as they relate to the whole embryo. To generalize the intended target to other relatable targets, this assay endpoint is annotated to the zebrafish development intended target family, where the subfamily is myogensis.
Zebrafish husbandry: Tropical 5D wild-type adult zebrafish were housed in at an approximate density of 1000 per 100 gallon tank at the Sinnhuber Aquatic Research Laboratory, Oregon State University, Corvallis, OR. Each tank was kept at standard laboratory conditions of 28C on a 14-h light/10-h dark photoperiod in fish water consisting of reverse osmosis water supplemented with a commercially available salt (Instant Ocean). Spawning funnels were placed into the tanks the night prior, and embryos were collected and staged. To increase bioavailability, the chorion was enzymatically removed using pronase (63.6mg/ml, >/= 3.5U/mg, Sigma-Aldrich: P5147) at 4 hours post fertilization (hpf) using a custom automated dechorionator.Chemical exposures: Six hpf dechorionated embryos were placed 1 embryo per well in a 96-well plate prefilled with 90 ul of EM using automated embryo placement systems (AEPS). Ten microliters of each row of dilution plate 2 was added to 2 exposure plates. The final DMSO concentration used was 0.64% (vol/vol). Thirty-two embryos were also exposed to 5uM trimethyltin chloride (positive control). Plates were sealed to prevent evaporation and foil covered to reduce light exposure and kept in a 28C incubator. Embryos were statically exposed until 120 hpf. At 24 hpf, embryos were assessed for photomotor response using a custom photomotor response analysis tool (PRAT) and for developmental toxicity endpoints (MO24: mortality at 24 hpf, DP: developmental progression, SM: spontaneous movement, and NC: notochord distortion). At 120 hpf, locomotor activity was measured using Viewpoint Zebralab and assessed for 13 endpoints. Zebrafish acquisition and analysis program (ZAAP), a custom program designed to inventory, acquire, and manage zebrafish data, was used to collect developmental endpoints as either present or absent (i.e., binary responses were recorded). If mortality occurred for an embryo (at either 24 or 120 hpf), the non-mortality endpoints were not measured.
`OCC(F)(F)OC(F)(F)C(F)(F)OC(F)(F)CO`: the compound was called inactive.

As for `O=C(O)C=CC(F)(C(F)(F)F)C(F)(F)F`, the result was inactive.

With `O=S(=O)(F)C(F)(F)C(F)(F)C(F)(F)C(F)(F)C(F)(F)C(F)(F)C(F)(F)C(F)(F)F`, the result was inactive.

Regarding `OCC(F)(F)OC(F)(F)C(F)(F)OC(F)(F)C(F)(F)OC(F)(F)F`, the compound was classed as inactive.

`COC(=O)C(F)(F)C(F)(F)OC(F)(C(F)(F)F)C(F)(F)OC(F)=C(F)F` (centres undefined): the result was inactive.

For `O=C(O)C(F)(F)C(F)(F)C(=O)O`, the call was inactive.

Turning to `CC(O)C(F)(F)C(F)(F)F` (centres undefined), the compound was called inactive.

`O=C(O)C(F)(OC(F)(F)C(F)(F)C(F)(F)F)C(F)(F)F` (centres undefined): the result was inactive.

With `O=C(O)C(F)(F)OC(F)(F)C(F)(F)OC(F)(F)C(=O)O`, the result was inactive.

Take `NC(=O)C(F)(F)C(F)(F)F`: the compound was classed as inactive.

As for `FC(F)(F)C(F)(C(F)(F)F)C(F)(F)C(F)(F)CC1CO1` (centres undefined), the call was inactive.

On to `C=CC(=O)OCC(F)(F)C(F)F`, for which the AC50 was 54.6 µM (active).

In the case of `O=C(O)C(F)(F)OC(F)(F)C(F)(F)OC(F)(F)F`, the compound was called inactive.

Turning to `OCC(F)(F)OC(F)(F)C(F)(F)OC(F)(F)C(F)(F)OC(F)(F)CO`, the AC50 is 36.7 µM (active).
